Screening results (PubChem BioAssay)
The sample as a whole holds a higher share of hits than the screen did.
Pf Dd2 growth = qHTS Primary assay for Inhibitors of Plasmodium falciparum Dd2 growth in vitro; P. falciparum Dd2 growth, SYBR Green, 72 h; Potency, µM (highest dose often 28.9 µM), most hits filed as inhibitors; 4.3% of 120,000 active; active = well fitted inhibition curve with a large enough effect; also: nearly all actives have a fitted effect of over 65% in size
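Readout: SYBR Green fluorescence, 485 nm excitation, 535 nm emission, after ~16 h lysis at 37C. Before that, Dd2-infected red cells (2.5% hematocrit) grew 72 h with compound, 29 uM top final concentration.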
Hits are given with their value; 0 = inactive; [ ] = remark or other dose.

SMILES	Pf Dd2 growth
CN(Cc1ccc(F)cc1)C1CCCc2ccccc21 (stereo not drawn)	0
O=C1NCc2ccccc2CC12CCN(Cc1cnc3ccccc3c1)C2 (stereo not drawn)	0
Oc1cccc(CN2CCCC23CCN(c2ccc(C(F)(F)F)cn2)CC3)c1	4.47µM
Cc1cc(C)c2[nH]c(C(=O)N(C)Cc3ccccc3-n3cccn3)c(C)c2c1	0
COc1cc(C)c2c(c1C)C[C@H]([C@H](C)C(=O)O)CC2	0
Cc1ccc(CN2CCCN(S(C)(=O)=O)C(c3ccccc3)CC(=O)NCC2)s1 (stereo not drawn)	0
C=CCNC(=O)c1cnn2c1CN([S+](C)(=O)[O-])CC2	0
CCOc1ccc(Nc2nc(C)c(NC(=O)c3cccc(OC)c3)c(Nc3ccc(OCC)cc3)n2)cc1	0
CN(Cc1cccnc1)C1CN(S(=O)(=O)c2ccc3c(c2)OCCO3)C1	0
COc1ccc(-c2cc(C[C@H]3CNCC[C@H]3CC(=O)N(C)Cc3ccccc3)no2)cc1	10µM
Cc1ccc2c(n1)N(C)[C@H](CO)CCN(Cc1ccc(F)cc1)C2	0
CCCS(=O)(=O)N1CCC(Oc2ccccc2-c2nc(C3CC3)no2)C1 (stereo not drawn)	0
O=C([C@@H]1C[C@@H](O)[C@H](O)[C@@H]2NC(=S)N(c3ccc(Cl)cc3)[C@@H]21)N1CCCCC1	0
CN1C(=O)C(c2ccccc2)CC12CCN(S(C)(=O)=O)CC2 (stereo not drawn)	0
Clc1ccc(Nc2c(-c3ccccc3Cl)nc3ccc(Cl)cn23)cc1	0
CN(Cc1ccccc1)Cc1cn(C[C@H]2C[C@@H]3CCN2C[C@@H]3C(=O)Nc2ccccc2)nn1	0
O=C(NCC(F)(F)F)c1cc(C2CC2)nc2c1c(C1CCCN1)nn2-c1ccccc1 (stereo not drawn)	8.9µM
CC(=O)Nc1cccc(-c2ccc(COc3ccc4c(cnn4CCC(=O)O)c3)cc2)c1	0
CCOC(=O)c1cc(-c2ccccc2)n(CCC(=O)Nc2ccc(Cl)c(C(F)(F)F)c2)c1C	2.82µM
CCCn1ccnc1CN1CCCC12CCN(c1ccc(C(F)(F)F)cn1)CC2	11.2µM
O=C1NC2(CCCN(C(=O)c3cccnc3)C2)COc2ccccc21 (stereo not drawn)	0
CCOC(=O)c1c(NC(=O)CSc2cn(CCNC(=O)c3ccc(OC)cc3)c3ccccc23)sc2c1CCC2	12.6µM
CCc1cccc(C)c1NC(=O)CN1C=C(C(=O)OC)C(C)=NS1(=O)=O	0
Cc1ccc(Cc2nc3ccccc3nc2SCC(=O)N2CCC(C)CC2)cc1	10µM
CCO[C@H]1CN(C(=O)c2cccc(-c3cccc(F)c3)c2)C[C@@H]1O	0
SMILES	Pf Dd2 growth
Cc1ccc(-n2ncc(C(=O)N3CCN(Cc4ccccc4)CC3)c2C2CCN(C(=O)OC(C)(C)C)CC2)c(C)c1	8.91µM
Cc1ccsc1C(=O)N1CCn2c(nnc2[C@@H]2C[C@@H](O)CN2Cc2ccccc2)C1	0
O=C(Cn1nc2n(c1=O)CCCCC2)Nc1ccccc1C(F)(F)F	0
O=C1CC2(CCN(CC3CC3)CC2)Oc2ccccc21	0
Cc1cc(C)cc(Nc2cc(-c3ccccc3)nc(C)n2)c1	11µM
CN1C(=O)c2cccn2CC1C(=O)NCc1cccc(F)c1 (stereo not drawn)	0
O=C(NCC1CCOCC1)C1CC(=O)N(c2n[nH]c3cccc(F)c23)C1 (stereo not drawn)	0
O=C(NC[C@H]1OC[C@@H](NC2CCC(F)(F)CC2)[C@@H]1O)c1ccccc1	0
CCc1nc(-c2c3n(c(=O)n(CC(=O)Nc4ccccc4OC)c2=O)CCCC3)no1	0
Cc1n[nH]c(C)c1S(=O)(=O)N(CC(=O)NC(C)c1ccccc1)c1ccc(C(C)C)cc1 (stereo not drawn)	0
COc1ccc(Nc2cc(C)nc3c(C)c(C)ccc23)cc1	0
O=C(Cn1nc2c(cc1=O)CCCC2)N1CCN(c2ccc(C(F)(F)F)cn2)CC1	0
COc1cc(NC(=O)Cn2c(C)cc3nc4n(c(=O)c32)CCC4)cc(OC)c1OC	0
COc1ccc2c(c1)CCN=C2C[C@H]1CN(S(C)(=O)=O)CC[C@H]1CC(=O)O	0
CN(C)C(=O)c1ccc(-c2cccc(-c3ccn(CC4CC4)n3)c2)o1	0
NCc1ccccc1-c1ccc(O)cc1	0
CC(C)(Oc1nn(CCN2CCOCC2)c2ccccc12)C(=O)NCc1ccccc1	11µM
O=C(O)COc1ccc(-c2nccc3c2C(=O)N(Cc2c[nH]c4ccccc24)CC(COc2ccccc2)O3)cc1 (stereo not drawn)	0
CNC(=O)c1ccc(CSc2nc3cccnc3n2Cc2cccc(F)c2)cc1	0
Cc1cccc(-c2nc3c4ccccc4nc(N4CCN(c5ccc(F)cc5)CC4)n3n2)c1	0
